Laboratory results: ChEMBL document CHEMBL1201862, “PubChem BioAssay data set” (2004)
Screen size: about 400,000 compounds; about 1,900 (0.47%) were called active. Another 14% or so got no clear call; they are omitted. No rule for the calls is given here. The full list was thinned out, with actives kept by preference.

Target: Ataxin-2 (Homo sapiens) (UniProt Q99700)
Assay: qHTS for Inhibitors of ATXN expression.
Type: functional

Ataxin-2 (Homo sapiens), sequence (Q99700 whole entry): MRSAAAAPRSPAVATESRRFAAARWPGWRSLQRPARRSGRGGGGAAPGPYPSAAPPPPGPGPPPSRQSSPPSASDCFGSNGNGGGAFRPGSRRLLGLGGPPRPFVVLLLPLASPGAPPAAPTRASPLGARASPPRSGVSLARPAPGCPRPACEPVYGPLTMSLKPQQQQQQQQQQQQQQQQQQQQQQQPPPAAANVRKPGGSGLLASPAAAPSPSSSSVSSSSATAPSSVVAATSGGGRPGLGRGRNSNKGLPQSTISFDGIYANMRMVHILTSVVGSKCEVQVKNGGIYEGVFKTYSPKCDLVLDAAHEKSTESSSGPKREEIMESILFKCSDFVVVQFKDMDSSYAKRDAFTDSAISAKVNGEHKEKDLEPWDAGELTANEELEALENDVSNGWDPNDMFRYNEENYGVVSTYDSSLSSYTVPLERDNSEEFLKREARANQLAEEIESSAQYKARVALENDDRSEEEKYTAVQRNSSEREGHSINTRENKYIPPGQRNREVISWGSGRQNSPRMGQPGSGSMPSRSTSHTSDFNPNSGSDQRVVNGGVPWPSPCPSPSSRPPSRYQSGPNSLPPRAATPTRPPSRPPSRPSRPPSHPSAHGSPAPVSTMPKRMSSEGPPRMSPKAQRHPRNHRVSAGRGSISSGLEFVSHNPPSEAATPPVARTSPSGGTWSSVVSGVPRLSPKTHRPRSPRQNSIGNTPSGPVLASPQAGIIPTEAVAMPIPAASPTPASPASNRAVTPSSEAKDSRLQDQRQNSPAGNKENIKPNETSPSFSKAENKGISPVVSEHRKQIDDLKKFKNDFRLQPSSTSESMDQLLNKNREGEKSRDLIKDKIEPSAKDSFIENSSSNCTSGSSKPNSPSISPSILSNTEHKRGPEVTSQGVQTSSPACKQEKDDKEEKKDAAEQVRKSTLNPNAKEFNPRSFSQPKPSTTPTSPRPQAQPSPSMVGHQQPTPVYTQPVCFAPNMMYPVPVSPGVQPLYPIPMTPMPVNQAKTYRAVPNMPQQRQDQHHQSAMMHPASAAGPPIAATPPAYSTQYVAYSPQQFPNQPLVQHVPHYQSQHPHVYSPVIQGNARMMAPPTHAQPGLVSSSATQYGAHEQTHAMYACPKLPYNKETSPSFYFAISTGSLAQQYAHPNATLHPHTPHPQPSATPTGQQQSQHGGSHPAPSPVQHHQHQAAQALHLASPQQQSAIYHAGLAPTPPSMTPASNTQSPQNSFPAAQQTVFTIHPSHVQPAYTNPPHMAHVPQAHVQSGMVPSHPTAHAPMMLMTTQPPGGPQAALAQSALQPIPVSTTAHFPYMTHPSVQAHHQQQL

Row | Structure (SMILES) | Potency
1 | COc1ccc(C(c2nnnn2Cc2ccccc2)N2CCC(n3c(O)nc4ccccc43)CC2)cc1 (stereo not given) | 15.8 µM (active)
2 | CN1/C(=C\C=C2C(=O)NC(=S)NC2=O)C(C)(C)c2ccccc21 | 35.5 µM (active)
3 | CCCCn1c(N)c(C(=O)OCCOC)c2nc3ccccc3nc21 | inactive
4 | c1ccc(-c2cc(-c3ccccc3)[n+](-c3ccccc3)c(-c3ccccc3)c2)cc1 | 25.1 µM (active)
5 | Cc1c(C)n(O)c2ccc3nonc3c12 | inactive
6 | CCOc1ccc(N/C=C2/C(=O)NC(=S)N(Cc3ccccc3)C2=O)cc1 | inactive
7 | ClCCN(CCCl)c1ccc(-n2cnc3c(Cl)ncnc32)cc1 | 35.5 µM (active)
8 | Cc1ccc(C[n+]2c(-c3ccc(C)cc3)cc(-c3ccc(C)cc3)cc2-c2ccc(C)cc2)cc1 | 12.6 µM (active)
9 | COc1cccc(C(c2nnnn2C2CCCC2)N2CCC3(CC2)C(=O)NCN3c2ccccc2)c1OC (stereo not given) | 39.8 µM (active)
10 | Cc1cc(C)cc(N2C(=O)NC(=O)/C(=C/c3cccn3-c3ccc(Cl)cc3)C2=O)c1 | 39.8 µM (active)
11 | Clc1ccc(C(Cn2ccnc2)OCc2csc3c(Cl)cccc23)c(Cl)c1 (stereo not given) | 28.2 µM (active)
12 | O=C(NC1CCCCC1)N1Cc2cc(-c3ccccc3)ccc2-n2nncc2C1 | 39.8 µM (active)
13 | CC(C)CCNC(=O)c1c(N)n(CC2CCCO2)c2nc3ccccc3nc12 (stereo not given) | inactive
14 | O=C(CCN1CCN(c2ccccc2)CC1)c1ccc(Br)cc1 | 39.8 µM (active)
15 | COc1ccccc1OCCCn1cc(C=O)c2ccccc21 | inactive
16 | O=C1NC(=O)C(=CNc2cc(F)cc(F)c2)C(=O)N1 | inactive
17 | CCc1ccc2c(c1)Sc1ccccc1CC2N1CCN(C)CC1 (stereo not given) | inactive
18 | COc1ccc(C[C@@H]2NC[C@H](O)[C@@H]2OC(C)=O)cc1 | 0.0891 µM (active)
19 | O=C1C2(Cl)C3(Cl)C4(Cl)C(Cl)(Cl)C5(Cl)C3(Cl)C1(Cl)C5(Cl)C24Cl (stereo not given) | 39.8 µM (active)
20 | Oc1nc2ccccc2n1C1CCN(C(c2ccccc2)c2nnnn2-c2ccc3c(c2)OCCO3)CC1 (stereo not given) | 14.1 µM (active)
21 | COc1ccc(C(=O)C2CCCN(Cc3ccc(C)s3)C2)cc1OC (stereo not given) | inactive
22 | COCCNC(=O)c1c(N)n(CCC(C)C)c2nc3ccccc3nc12 | inactive
23 | CC(Cc1ccccc1)NC(=O)CCCCC(=O)NC(C)Cc1ccccc1 (stereo not given) | inactive
24 | O=C(NCCc1ccccc1)[C@@H]1CC=C[C@@H]2CCN(Cc3ccc(Cl)c(Cl)c3)C(=O)[C@@H]21 | 25.1 µM (active)

Row | Structure (SMILES) | Potency
25 | Cc1ccc(C(=O)N[C@@H](C)CN2C3=NC[C@H](Cc4ccccc4)N3C[C@H]2Cc2ccc(O)cc2)cc1Br | 22.4 µM (active)
26 | Cc1c(CC(=O)N2C[C@H]3C[C@@H](C2)c2cccc(=O)n2C3)c(=O)oc2c(C)c(O)ccc12 | inactive
27 | CCOc1ccc(N2C(=O)NC(=O)/C(=C\c3ccccc3[N+](=O)[O-])C2=O)cc1 | inactive
28 | CC[C@@H]1CN2CCc3cc(OC)c(OC)cc3[C@H]2C[C@@H]1C[C@@H]1NCCc2cc(O)c(OC)cc21 | 0.0631 µM (active)
29 | COc1ccc2c(c1)NP(=S)(Oc1ccccc1)N2 (stereo not given) | inactive
30 | CC/C(=C(\c1ccc(O)cc1)c1ccc(OCCN(C)C)cc1)c1ccccc1 | 39.8 µM (active)
31 | O=[N+]([O-])/C=C/c1c(Cl)cccc1Cl | 4.74 µM (active)
32 | Fc1cccc(F)c1CN1CCN(c2ccc(Cl)cc2)CC1 | inactive
33 | O=C(Nc1cccc2ncccc12)c1ccccc1Cl | inactive
34 | CCCNC(=O)c1c(N)n(Cc2ccco2)c2nc3ccccc3nc12 | inactive
35 | CN(C)CC(C(=O)Cc1ccccc1)c1ccccc1 (stereo not given) | 25.1 µM (active)
36 | O=c1c2ccccc2nc(/C=C/c2ccc(O)c(O)c2)n1-c1ccccc1 | inactive
37 | Cc1ccnc(NS(=O)(=O)c2ccc(NC=C3C(=O)N(C)C(=O)N(C)C3=O)cc2)n1 | inactive
38 | COP(=O)(OC)c1nc(-c2cccc3ccccc23)oc1NCCc1ccccc1 | inactive
39 | CCn1nc(-c2ccccc2)nc2c(=O)n(C)c(=O)nc1-2 | 20 µM (active)
40 | COc1cccc(CNCCc2cccc(F)c2)c1OC | inactive
41 | O=C(c1cccn2c(=O)c3cc(Br)ccc3nc12)N1CCC2(CC1)OCCO2 | inactive
42 | COc1cc(Cl)ccc1Nc1ncc(C(=O)N2CCN(c3ccccc3OC)CC2)c2ccccc12 | inactive
43 | COc1cccc(-n2c(/C=C/c3ccc(O)c(O)c3)nc3ccccc3c2=O)c1 | inactive
44 | Cc1cccc(OP(N)(=O)Oc2cccc(C)c2)c1 | inactive
45 | Cc1nc2cc(OC(=O)N(C)Cc3cccc(-c4ccncc4)c3)ccc2s1 | 39.8 µM (active)
46 | CN(C)C(=O)Oc1ccc2nnc3ccnn3c2c1 | inactive
47 | CCCCn1nnnc1C(c1cccc(OC)c1OC)N1CCC2(CC1)C(=O)NCN2c1ccccc1 (stereo not given) | 39.8 µM (active)
48 | O=c1ccc2cc(OC3O[C@H](CO)[C@@H](O)[C@H](O)[C@H]3O)c(O)cc2o1 (stereo not given in full) | inactive

Row | Structure (SMILES) | Potency
49 | CCCCCC[C@H]1C(=O)O[C@H](C)[C@H](NC(=O)c2cccc(NC=O)c2O)C(=O)O[C@@H](C)[C@H]1OC(=O)CC(C)C | inactive
50 | CC(=O)C12CC(C)=C(C)CC1CC1C3CCC4=CC(=O)CCC4(C)C3CCC12C (stereo not given) | inactive
51 | Nc1c(C(=O)Nc2ccc(Cl)cc2)sc2nc3c(cc12)N1CCC3CC1 | inactive
52 | O=C(Cc1cc(=O)oc2cc(O)ccc12)NN=Cc1ccc(N(CCCl)CCCl)cc1 | inactive
53 | N=C(N)N/N=C/c1ccc(N(c2ccccc2)c2ccccc2)cc1 | inactive
54 | CC(C)OCCCNC(=O)c1c(N)n(CC2CCCO2)c2nc3ccccc3nc12 (stereo not given) | inactive
55 | CCOCCSc1nc2c(c(-c3cccs3)c1C#N)CC/C2=C/c1cccs1 | inactive
56 | O=[N+]([O-])c1ccc(Sc2nc3ccccc3o2)c([N+](=O)[O-])c1 | 25.1 µM (active)
57 | CCCCCn1c(=O)c(C(=O)Nc2ccccc2Cl)c(O)c2ccccc21 | inactive
58 | O=C1NC(=O)N(Cc2ccccc2)C(=O)/C1=C/NNC(=O)c1ccncc1 | inactive
59 | Cc1cc(C=C2C(=O)NC(=S)NC2=O)c(C)n1-c1ccc2c(c1)OCO2 | 39.8 µM (active)
60 | CCN1C(=O)/C(=C/NNC(=O)c2ccncc2)C(=O)NC1=S | inactive
61 | CCCCn1c(N)c(C(=O)NCCN2CCOCC2)c2nc3ccccc3nc21 | inactive
62 | Fc1ccc(CNCCc2ccc3c(c2)OCO3)cc1 | inactive
63 | O=[N+]([O-])c1ccc(N2CCOCC2)c2c1no[n+]2[O-] | 3.98 µM (active)
64 | O=C(c1ccc(C(F)(F)F)cc1)C1CCCN(Cc2ccncc2)C1 (stereo not given) | inactive
65 | Cc1ccc(N/N=C/C=C/c2ccco2)cc1 | inactive
66 | O=C1NC(=O)N(CCc2ccc(F)cc2)C(=O)/C1=C/NNC(=O)c1ccncc1 | inactive
67 | Oc1nc2ccccc2n1C1CCN(C(c2ccccc2OC(F)(F)F)c2nnnn2-c2ccc3c(c2)OCCO3)CC1 (stereo not given) | 39.8 µM (active)
68 | COc1cccc(C(c2nnnn2Cc2ccccc2)N2CCC3(CC2)C(=O)NCN3c2ccccc2)c1OC (stereo not given) | 39.8 µM (active)
69 | Clc1ccc2c(c1)C(OC1CN3CCC1CC3)c1ccccc1CS2 (stereo not given) | 28.2 µM (active)
70 | C=CC[N+]1(C)C2CCC1CC(O)C2 (stereo not given) | inactive
71 | Nc1ccc2c(c1)Cc1cc([N+](=O)[O-])ccc1-2 | inactive
72 | COc1ccc(S(=O)(=O)Nc2ccccc2OC)cc1NN=C1C(=O)NC(=S)NC1=O | 39.8 µM (active)

Row | Structure (SMILES) | Potency
73 | CC(=O)O[C@H]1CCC2C3CCC4=CC(=O)CCC4=C3C=C[C@@]21C (stereo not given in full) | inactive
74 | COc1ccc(-n2c(/C=C/c3ccc(O)cc3)nc3ccccc3c2=O)cc1 | inactive
75 | COc1ccc(-n2c(/C=C/c3ccc(O)c(O)c3)nc3ccccc3c2=O)cc1 | inactive
76 | Brc1cccc(CNCCc2ccc3c(c2)OCO3)c1 | inactive
77 | Cc1n[nH]c2ccc(-c3cncc(OC[C@@H](N)Cc4c[nH]c5ccccc45)c3)cc12 | 11.2 µM (active)
78 | Cc1cccc(C)c1-n1nnnc1C(c1ccnc2ccccc12)N1CCC2(CC1)C(=O)NCN2c1ccccc1 (stereo not given) | 39.8 µM (active)
79 | Nc1c2c(nc3ccccc13)CCN(Cc1ccccc1)C2 | inactive
80 | CCC(=O)N1N=C2C3CCN(CC3)C2C1c1ccc(C)cc1 (stereo not given) | inactive
81 | Cc1cccc(C)c1-n1nnnc1C(c1cccs1)N1CCC2(CC1)C(=O)NCN2c1ccccc1 (stereo not given) | 31.6 µM (active)
82 | C[C@@H]1O[C@H](O[C@@H]2CC[C@@]3(C=O)[C@H]4CC[C@@]5(C)[C@@H](C6=CC(=O)OC6)CC[C@@]5(O)[C@@H]4CC[C@]3(O)C2)C[C@H](O)[C@@H]1O | 3.55 µM (active)
83 | CC1(C)OC(c2ccccc2)=C/C(=C/C=C2C(=O)NC(=S)NC2=O)O1 | inactive
84 | O=C1NC(=O)C(=Cc2ccc(-c3ccccc3[N+](=O)[O-])o2)C(=O)N1 | inactive
85 | COc1ccc(-n2nnnc2C(c2ccccc2OC(F)(F)F)N2CCC3(CC2)C(=O)NCN3c2ccccc2)cc1 (stereo not given) | 39.8 µM (active)
86 | COc1ccc(Br)cc1CNCCc1cccc(Cl)c1 | inactive
87 | Cc1cc([N+](=O)[O-])c2ccccc2[n+]1[O-] | 31.6 µM (active)
88 | COCCCNC(=O)c1c(N)n(Cc2ccco2)c2nc3ccccc3nc12 | inactive
89 | COCCCn1c(N)c(C(=O)OC(C)COC)c2nc3ccccc3nc21 (stereo not given) | inactive
90 | CCOP(=O)(OCC)c1nc(-c2cccc3ccccc23)oc1N1CCOCC1 | inactive
91 | N#Cc1cccc(NC(=O)CSc2nc3c(cc2C#N)N2CCC3CC2)c1 | inactive
92 | Cc1c(CC(=O)N2C[C@H]3C[C@@H](C2)c2cccc(=O)n2C3)c(=O)oc2cc(O)c(Cl)cc12 | inactive
93 | COCCNC(=O)c1c(NC(=O)c2ccc(Br)o2)n(Cc2ccccc2)c2nc3ccccc3nc12 | inactive
94 | CSCCC(c1nnnn1C1CCCCC1)N1CCC2(CC1)C(=O)NCN2c1ccccc1 (stereo not given) | 39.8 µM (active)
95 | COc1ccc(CN2Cc3cnnn3-c3ccccc3C2C#N)cc1 (stereo not given) | 12.6 µM (active)
